# Lassa entry inh: qHTS for Inhibitors of binding or entry into cells for Lassa Virus; Lassa virus pseudotype entry inhibition, cell reporter; Potency, µM (doses to about 37.9 µM), without a hit: top-dose activity change, negative = inhibition, most hits filed as inhibitors; 300,000 tested, 1.2% active; AID 540256, 2011; calls by dose curve; tested in HEK293 cells; note: potency is the fitted concentration of half-maximal effect; nearly all actives have a fitted effect of over 50% in size
# MARV entry inh: qHTS for inhibitors of binding or entry into cells for Marburg Virus | Marburg virus pseudotyped entry inhibition, cell reporter | Potency, µM (top dose mostly 37.8 µM), inactives show top-dose activity change, negative = inhibition, usual class: inhibitors | 300,000 tested, 1.8% active | AID 540276, 2011; calls by dose curve; tested in HEK293 cells; note: potency is the fitted concentration of half-maximal effect
# FMDV antiviral: High Throughput Screening for Foot and Mouth Disease Virus Antivirals; FMDV antiviral cell-based qHTS; Potency, µM (highest dose often 57.9 µM), inactives show at the top dose activity change, negative = inhibition, most hits filed as inhibitors; 410,000 tested, 1.2% active; calls by dose curve; tested in HEK293T cells; note: read-out not given here; potency is the fitted concentration of half-maximal effect; nearly all actives have a fitted effect of over 45% in size
# Vaccinia mCherry: qHTS for Stage-Specific Inhibitors of Vaccinia Orthopoxvirus: mCherry Reporter Primary qHTS. 310,000 tested, 0.63% active. Vaccinia virus mCherry reporter infection, fluorescence. AID 720579, 2013. Potency, µM (top dose mostly 36.5 µM), inactives show top-dose activity change, negative = inhibition, actives largely listed as inhibitors; calls by dose curve; tested in A549 cells; note: potency is the fitted concentration of half-maximal effect; nearly all actives have a fitted effect of over 35% in size
# Vaccinia Venus: qHTS for Stage-Specific Inhibitors of Vaccinia Orthopoxvirus: Venus Reporter Primary qHTS. Vaccinia virus Venus reporter expression, fluorescence. Potency, µM (series often up to 36.5 µM), for inactives: at the highest dose activity change, negative = inhibition, most hits filed as inhibitors. 330,000 tested, 0.46% active. AID 720580, 2013; calls by dose curve; tested in A549 cells; note: potency is the fitted concentration of half-maximal effect; nearly all actives have a fitted effect of over 30% in size
# HCMV inh: qHTS Assay for inhibitors of the human cytomegalovirus (HCMV); HFF cells, HCMV-luciferase reporter, 72 h; hits give low values; activity change, negative = inhibition, % at 57.5 µM; 410,000 tested, 4.5% active; AID 1259415, 2018; in the data active = activity change below about -60%; inconclusive = no clear call, values can overlap the other calls; inactive = above about -39%
#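 Screen run at 2 compound doses on HFFs infected with reporter HCMV, MOI 1 PFU/cell. Luciferase activity from cell lysates at 72 h post infection gave inhibition relative to buffer-only and Salinomycin wells.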
# The depositor's hits bear a star; i = inactive; ? = inconclusive; / = no result given; ! = not confirmed by another sample; [ ] = dose if it differs, or a comment. Sampled rows, rich in hits. Any-hit rate of the full collection: about 6.5%. % is set by controls: 0 for no effect and ±100 for the full control effect.
SMILES,Lassa entry inh,MARV entry inh,FMDV antiviral,Vaccinia mCherry,Vaccinia Venus,HCMV inh
CC(=O)C(=Cc1ccc(-c2ccccc2)cc1)C(=O)c1ccccc1,/,/,22.4µM*,-5.5%,-13.2%,40.6
COc1cc(=O)n2c(c1C(=O)NC(C)c1ccco1)CCN(Cc1cc3ccccc3o1)CC2 (configuration not stated),/,/,0.8%,-7.7%,11.8%,/
O=C1C(=O)N(C(C(=O)NCc2ccccc2)C2CCCC2)c2ccccc21 (configuration not stated),/,/,/,/,/,-9.0
Cc1ccc(S(=O)(=O)Cc2ccccc2Cl)cc1,?,?,22.8%,?,-22.1%,-25.0
COc1ccc(Cn2nnnc2C(c2ccccn2)N2CCN(c3ccc(O)cc3)CC2)cc1 (configuration not stated),/,/,/,-6.7%,-12.3%,/
Fc1cccc(Cc2c(-c3ccco3)nc3ccc(Cl)cn23)c1,/,/,?,14.5%,1.2%,/
CCSc1ncc(Cl)c(C(=O)N(Cc2ccccc2)c2ccc(OC)cc2)n1,-4.4%[46.1 µM],?,?,-11.6%,-15.7%,-75.4*
Cn1c(=O)n(C)c2cc([N+](=O)[O-])c(N3CCN(C(=O)c4ccccc4Cl)CC3)cc21,?,?,/,-14.6%,-16.2%,-77.7*
COc1ccc(C(=O)COC(=O)c2cc([N+](=O)[O-])ccc2N2CCOCC2)c(OC)c1,-10.9%,2.24µM*,-18.9%,-18.5%,-12.8%,18.4
COc1ccc(N(CC(=O)NC2CC3CCC2C3)S(=O)(=O)c2ccccc2)cc1OC (configuration not stated),8.91µM*,?,-12.0%,i,-20.6%,3.9
O=C(c1cccs1)N1C[C@H](O)[C@H](n2cc(C3CC3)nn2)C[C@@H]1c1ccc(Cl)cc1,-15.3%[46.1 µM],/,/,/,/,/
COc1ccc(OC)c(NC2=C(c3ccccc3)C(=O)c3ccccc32)c1,-13.6%[46.1 µM],?,-20.3%,?,-14.3%[7.34 µM],-62.5*
CC(C)(C)C(=O)O/N=C(\N)Cc1ccc(-c2csnn2)cc1,?,8.91µM*,-6.7%,i,-14.4%,23.4
Cc1nc(N2CCN(C(=O)c3ccco3)CC2)c2c3c(sc2n1)CC(C)CC3 (configuration not stated),?,13µM*,?,/,/,?
COc1ccc(NC(=O)CCCOc2ccc(C)cc2)cc1S(=O)(=O)N1CCCCC1,/,/,?,i,-22.0%,-10.7
O=C(Nc1cccc(-c2cn3ccccc3n2)c1)c1cccc(Cl)c1,?,?,?,?,14.1µM*,-32.6
C[C@H]1C[C@@H](C)O[C@@]2(C1)C(=O)N(Cc1ccccc1C(F)(F)F)c1ccccc12,/,-15.0%[14.2 µM],/,/,/,/
Cc1cc(F)ccc1O[C@H]1C=C[C@@H](c2ccc3c(c2)OCO3)O[C@H]1CO,/,14.2%[14.2 µM],/,/,/,/
CN[C@@H](C)[C@H](O)c1ccccc1,/,11.2µM*,-7.0%,-11.1%,0.1%,/
O=C(Nc1cccc(S(=O)(=O)NC2=NCCC2)c1)c1ccccc1,1.8%,26.7%,9.8%,-5.7%,-18.2%,-30.6
CC(=O)/C(C#N)=C1\NC(=O)[C@@H](Cc2ccccc2)S1,/,2.51µM*,/,/,/,/
CCOC(=O)/C=c1\s/c(=C(/C#N)C(=O)OCC)n(-c2ccccc2)c1=O,/,-6.1%[46.1 µM],/,/,/,/
O=C(C[n+]1cccc(Br)c1)c1ccc(-c2ccccc2)cc1,/,/,4.8%,-4.0%,-17.3%,-74.4*
Cc1cc(C)c(-c2c(N)cc(Br)cc2Br)c(N)c1,-28.0%[46.1 µM],?,?,12.6µM*,-12.5%,-27.0
COc1ccc(C2N=C(Nc3nc4ccccc4o3)NC3=C2C(=O)CC(C)(C)C3)cc1 (configuration not stated),/,/,/,-28.7%,?,/
Cc1ccc(NC(=O)Cn2c(=O)n(CCCC(=O)NCc3ccc4c(c3)OCO4)c(=O)c3ccccc32)cc1,2.6%[46.1 µM],-1.0%[46.1 µM],-2.4%,-7.9%,-5.5%,12.7
COCCNC(=O)C1(C)CCCN(C(=O)c2ccc(C)c(F)c2)C1 (configuration not stated),/,/,-12.4%,37.8%,-1.6%,-31.6
CC(=O)c1c(C)[nH]c(C(=O)OCC(=O)Nc2ccc3[nH]c(=O)[nH]c3c2)c1C,16.7%,2.1%[46.1 µM],15.2%,i,-10.6%,63.6
